Source: PubChem BioAssay (Tox21)
Results filed as inconclusive are left out. Values without a mark were called inactive. Calls follow the shape of the dose curve; as a rule, active = well fitted activation curve with a large enough effect in the signal ratio in the repeat runs (not every such curve was filed as active); inconclusive = weak or mixed curves; inactive = flat fitted curve, though single readings scatter; the % refers to the signal ratio.

assay: qHTS assay to identify small molecule agonists of H2AX (AID 1224845); conditions: CHO-K1 phospho-H2AX Ser139 HTRF, 3 h; series mostly up to 154 µM; activation (H2AX phosphorylation): at the top concentration
Outline: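 Wild-type CHO-K1 cells, plated overnight, exposed 3hr at 37C to 15 concentrations (0.76% DMSO final). Lysed, then HTRF anti-pH2AX (S139) cryptate and anti-H2AX-d2 antibodies, 24 hr room temperature; 665/620 nm emission read.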
% is scaled to controls: 0 for no effect and ±100 for the full control effect.

Point of comparison: `CC(=O)C=O`, “activation (H2AX phosphorylation)” value -0.783%. Against it:
- CC(C)=CC1CC(C)CCO1 (centres undefined) — higher, 0.139%
- O=C1OC(=O)c2ccc3c4c(ccc1c24)C(=O)OC3=O — lower, -3.02%
- CC1CCCCC1 — lower, -1.18%
- Cc1cc(C)c(C=O)c(C)c1 — higher, 0.954%
- Clc1nc2ccccc2s1 — higher, 0.517%
- CCCC(C)CCC(C)=O (centres undefined) — higher, -0.0635%
- Cc1cccc(Br)c1 — higher, 1.29%
- O=CC1CC1 — higher, 2.2%
- OCCCc1cccnc1 — higher, -0.177%
- OCCC(O)CO (centres undefined) — lower, -2.69%
- COC(=O)CC#N — higher, -0.118%
- O=C(O)CCCCCCC(=O)O — lower, -2.71%
- COc1ccccc1C=O — higher, -0.659%
- Clc1cccnc1 — lower, -4.89%
- CCOB(OCC)OCC — higher, 1.09%
- COc1ccc(C#N)cc1 — lower, -3.03%
- CCCCCCCCC(C)=O — lower, -2.55%
- CCc1ccc(O)c(C(C)(C)C)c1 — higher, 3.77%
- CCCCCCCC/C=C\CCCCCCCC(=O)OCCOC(=O)CCCCCCC/C=C\CCCCCCCC — lower, -2.53%
- CCOC(=O)CN — lower, -2.64%
- Cc1c(C(=O)O)cccc1[N+](=O)[O-] — higher, 1.33%
- CCc1ccc(C)nc1 — higher, -0.0156%
- COc1cccc(O)c1 — lower, -1.85%
- CC(=O)O[C@@H]1C[C@@H]2CC[C@@]1(C)C2(C)C — higher, 0.482%
- OCCN1CN(CCO)CN(CCO)C1 — higher, 5.26%
- CCCCCCCC(C)=O — higher, -0.26%
- C=CC(C)C#N (centres undefined) — higher, 1.44%
- CCC(=O)OCCc1ccccc1 — higher, 2.41%

Point of comparison: `Cc1cn[nH]c1`, “activation (H2AX phosphorylation)” value -3.12% [at 70.9 µM]. Against it:
- CCN(CC)CCCN(c1ccccc1)C1Cc2ccccc2C1 — lower, -3.7% [at 70.9 µM]
- CCCCCCCCCCCCCc1ccccc1 — higher, -2.18% [at 70.9 µM]
- CCCCCCCC(OC)OC — higher, 1.47% [at 70.9 µM]

`CCC(=O)CC(C)CC` (centres undefined) gave an activation (H2AX phosphorylation) of 0.83% [at 0.582 µM].

Point of comparison: `O=S(O)O`, activation (H2AX phosphorylation) -2.47% [at 31.6 µM]. Against it:
- O=C=NCc1cccc(CN=C=O)c1 — lower, -2.62% [at 31.6 µM]

assay: qHTS assay to identify small molecule agonists of the hypoxia (HIF-1) signaling pathway (AID 1224846); conditions: HRE-bla ME-180 cells, beta-lactamase ratio, 17 h; series mostly up to 76.8 µM; activation: at the top concentration
Outline: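 Steps: seed ME-180 HRE-bla cells (2,000/well, 0.5% dialyzed FBS); incubate 5 hrs at 37C; pin-transfer compounds or DMSO; incubate 17 hrs; add LiveBLAzer B/G substrate CCF4-AM; measure reporter activation by FRET.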

Point of comparison: `COC(=O)CC#N`, “activation” value -0.787%. Against it:
- CC(C)=CC1CC(C)CCO1 (centres undefined) — higher, -0.365%
- O=C1OC(=O)c2ccc3c4c(ccc1c24)C(=O)OC3=O — lower, -1.66%
- CC1CCCCC1 — higher, -0.132%
- Cc1cc(C)c(C=O)c(C)c1 — higher, 0.692%
- Clc1nc2ccccc2s1 — higher, 0.31%
- CCCC(C)CCC(C)=O (centres undefined) — higher, -0.0206%
- Cc1cccc(Br)c1 — higher, 5.44%
- O=CC1CC1 — higher, -0.52%
- OCCCc1cccnc1 — higher, 0.2%
- OCCC(O)CO (centres undefined) — higher, -0.0619%
- O=C(O)CCCCCCC(=O)O — higher, -0.642%
- COc1ccccc1C=O — higher, 0.175%
- Clc1cccnc1 — lower, -1.43%
- CCOB(OCC)OCC — higher, 0.134%
- CC(=O)C=O — higher, -0.366%

In the case of `Cc1cn[nH]c1`, the “activation” value is reported as -1.43% [at 35.5 µM].

With `CCC(=O)CC(C)CC` (centres undefined) the activation was 0.22% [at 0.291 µM].
